Assay outcomes: PubChem, National Center for Advancing Translational Sciences (NCATS)
Pf growth 96h: Primary qHTS for delayed death inhibitors of the malarial parasite plastid, 96 hour incubation | Potency, µM (top dose mostly 28.7 µM), for the others: at the top dose activity change, negative = inhibition, usual class: inhibitors | P. falciparum luciferase reporter growth, 96 h | 320,000 tested, 6.9% active
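P. falciparum expressing integrated firefly luciferase, in erythrocytes at 2% hematocrit, 0.05% parasitemia, incubated with compounds 96 h at 37 C, 5% CO2. Growth inhibition read as loss of luminescence; two-generation exposure targets delayed-death apicoplast inhibitors.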
Vaccinia mCherry: qHTS for Stage-Specific Inhibitors of Vaccinia Orthopoxvirus: mCherry Reporter Primary qHTS. Vaccinia virus mCherry reporter infection, fluorescence. Potency, µM (doses to about 36.5 µM), without a hit: top-dose activity change, negative = inhibition, hits mostly inhibitors. 310,000 tested, 0.63% active; calls by dose curve; tested in A549 cells; further: nearly all actives have a fitted effect of over 35% in size
AMA1-RON2 inh: qHTS for Inhibitors of AMA1-RON; Towards Development of Antimalarial Drug Lead: Primary Screen; AlphaScreen AMA1-biotinylated RON2 peptide binding; 360,000 tested, 0.2% active; Potency, µM (highest dose often 58.2 µM), inactives show top-dose activity change, negative = inhibition, usual class: inhibitors; AID 720542, 2013;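 further: 0% = vehicle wells and -100% = peptide control; nearly all actives have a fitted effect of over 45% in size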
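AMA1 (3D7) with his tag at 25 nM final met compounds first, then biotinylated RON2 peptide at 25 nM; detection used donor plus acceptor beads, 10 µg/mL apiece, read by AlphaScreen after 30 min at room temperature.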
VACV Venus inh: qHTS for Stage-Specific Inhibitors of Vaccinia Orthopoxvirus: Venus Reporter Primary qHTS; Vaccinia virus Venus reporter expression, fluorescence; Potency, µM (top dose mostly 36.5 µM), for the others: at the highest dose activity change, negative = inhibition, hits mostly inhibitors; 330,000 tested, 0.46% active; AID 720580, 2013; calls by dose curve; tested in A549 cells; further: nearly all actives have a fitted effect of over 30% in size
Pf growth 48h: Primary qHTS for delayed death inhibitors of the malarial parasite plastid, 48 hour incubation; P. falciparum luciferase growth in erythrocytes, 48 h; Potency, µM (titrated, usually from 28.7 µM), for the others: at the top dose activity change, negative = inhibition, most hits filed as inhibitors; 310,000 tested, 5.9% active; AID 504832, 2011
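Parasite viability was followed by luminescence of a genomically integrated firefly luciferase. Cultures held 0.1% parasitemia at 2% hematocrit (final), incubated under 5% CO2 at 37 C.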
The depositor's hits bear a star; i = inactive; u = inconclusive; x = no result shown; [ ] = dose if it differs, or a comment. Sampled rows, rich in hits. Any-hit rate of the full collection: about 8.7%. Unless noted, the call rests on the fitted dose curve; in most records, active means well fitted curve in the direction sought with a large enough effect; inconclusive means small, poorly fitted or top-dose-only effect, or another doubt; inactive means no such curve, though single readings can be large; an effect the other way counts as inactive or inconclusive. Unless noted, on the % scale 0 is the no-effect control and ±100 the full control effect; potency means the concentration at half of the fitted maximal effect.

SMILES	Pf growth 96h	Vaccinia mCherry	AMA1-RON2 inh	VACV Venus inh	Pf growth 48h
Cc1ccc2nc(-c3ccc(C)c(NC(=O)COc4ccc(Cl)cc4)c3)oc2c1	x	19.8%	x	-10.2%	x
CC(Oc1ccccc1)C(=O)Nc1ccc(C(N)=O)cc1 (centres undefined)	44.5%	x	-5.3%	x	5.3%
Cc1ccc(C(=O)c2sc3c(c2N)c(=O)[nH]c(=O)n3CCc2ccccc2)cc1	9.28µM*	i	-13.3%	-3.4%	u
CC(=O)c1cccc(NC(=O)CCS(=O)(=O)c2cc(Br)cc3c2N(C(=O)C2CC2)CC3)c1	x	-13.2%	x	-1.4%	x
COc1ccc(C(O)C(CN2CCOCC2)c2ccccc2)cc1 (centres undefined)	9.28µM*	x	-6.1%	x	u
CCCCCCCCCCn1c2c(c(=N)c3c1CCC3)CCC2	0.117µM*	12.6µM*	-6.3%	10µM*	0.262µM*
Cc1oc2ncnc(N3CCOCC3)c2c1C(=O)Nc1ccc(Br)cc1F	x	-14.7%	x	-3.6%	x
C=CCN(CC=C)Cc1c(O)ccc2c1oc(=O)c1ccccc12	x	i	21.2µM*	-3.1%	x
CCCN(CCC)CCNC(=O)c1cc2c(-c3ccccc3F)nn(C)c2s1	1.2%	-11.0%	5.4%	-25.0%	3.29µM*
COc1ccccc1-c1noc(-c2ccc(N3CCN(C)CC3)c([N+](=O)[O-])c2)n1	x	-10.2%	x	-26.2%	x
CC12CCC(c3c(CO)nn(-c4ccccc4)c31)C2(C)C (centres undefined)	10.4µM*	x	-6.3%	x	u
CC1CCN(S(=O)(=O)c2ccc3c(c2)oc(=O)n3C)CC1	0.465µM*	-26.1%	-5.0%	11.7%	-7.8%
CNCCc1ccc(O)c(O)c1	x	-0.6%	7.08µM*	-7.9%	x
CCN1c2ccccc2-c2nc3ccccc3n2C1c1ccccn1 (centres undefined)	u	x	14.5%	-11.5%	u
Cc1ccc(Nc2cc(=O)oc3ccccc23)c(C)c1	0.131µM*	x	-5.2%	x	u
O=C(C1CCCCC1)N1CC(=O)N2CCc3ccccc3[C@@H]2C1	u	x	x	x	-12.3%
C#C[C@@]1(O)CC[C@@H]2[C@H]3CCC4=C/C(=N\O)CC[C@H]4[C@@H]3CC[C@]21CC	u	x	x	x	-27.0%
Cc1ccc(N2CC(NC(=O)C3CCCC3)CC2=O)cc1 (centres undefined)	x	-7.3%[7.34 µM]	x	-3.6%[7.34 µM]	x
CN(c1ccc(OCC(=O)OCC(=O)Nc2ccc(F)cc2)cc1)S(=O)(=O)c1ccc(Cl)cc1	u	-13.9%	5.4%	-4.7%	-6.8%
CCCS(=O)(=O)c1nc(S(=O)(=O)c2ccc(C)cc2)c(N2CCc3ccccc3C2)s1	u	-14.9%	-2.3%[11.6 µM]	-5.6%	2.33µM*
CC(C)(C)NCCOCCOc1ccccc1-c1ccccc1	3.7µM*	-2.5%	-0.5%	-23.1%	u
O=C(NCc1nc2ccccc2[nH]1)C1=C[C@@H](c2csc3ccccc23)C[C@@H](OCCCCO)O1	2.08µM*	-10.9%	67.9%	u	2.62µM*
Cc1ccc(NC(=O)COc2ccc(N(C)S(=O)(=O)c3ccc(F)cc3)cc2)cc1	10.4µM*	x	-10.4%	x	u
Cc1cc(OC(C)C(=O)Nc2ccncc2)ccc1Cl (centres undefined)	9.28µM*	x	1.3%	x	u
CCCCN1CCc2nc(Nc3ccc(OC)cc3OC)ncc2C1	x	-4.5%	x	-4.5%	x
SMILES	Pf growth 96h	Vaccinia mCherry	AMA1-RON2 inh	VACV Venus inh	Pf growth 48h
COc1cccc(OCc2cc(=O)n3cc(C)sc3n2)c1	x	-6.2%	x	-6.9%	x
COc1ccc(-c2csc(NC(=O)c3ccccc3NS(=O)(=O)c3ccc(C)cc3)n2)cc1	0.0%	11.2µM*	-21.9%	u	-4.1%
COC(=O)c1scc(-c2ccc(C)cc2)c1S(=O)(=O)Nc1cccc(C(F)(F)F)c1	x	-8.7%	x	-0.2%	x
COC(=O)c1sccc1S(=O)(=O)N(CC(=O)Nc1ccccc1F)c1ccccc1	x	-3.5%	x	3.9%	x
CCOc1ccc(NS(=O)(=O)c2ccc3[nH]cc(C(=O)N4CCCCCC4)c(=O)c3c2)cc1	x	-0.7%	x	2.7%	x
CCCN(CCC)CCCNC(=O)c1cc2c(-c3ccc(OC)c(OC)c3)nn(C)c2s1	0.5%	-25.3%	-1.5%	-16.2%	2.08µM*
COc1ccc(N(CC(=O)NCc2ccc(F)cc2)S(=O)(=O)c2c(C)noc2C)cc1	10.4µM*	-1.5%	-5.8%	-10.5%	5.1%
Cc1cc(Cl)ccc1OCC(=O)NCC1Cc2cc(-c3cnccn3)ccc2O1 (centres undefined)	x	-29.5%	x	-19.3%	x
COc1cccc(-n2c(SCC(=O)Nc3nccs3)nnc2-c2ccoc2C)c1	145.3%	-5.8%	-1.9%	-13.6%	8.28µM*
Cc1nnc2c(N3CCN(CCO)CC3)nc3ccccc3n12	13.1µM*	x	-1.9%	x	-24.5%
c1ccc(NC(c2ccccc2)c2ccncc2)cc1 (centres undefined)	79.8%	-9.8%	8.5%	-13.6%	9.28µM*
COC(=O)c1ccccc1NC(=O)c1sc2nc(C)cc(C)c2c1NC(=O)c1ccccc1Cl	x	-14.2%	x	-19.7%	x
Cc1noc(C)c1S(=O)(=O)N(CC(=O)NCc1ccc(F)cc1)c1ccc(C(C)C)cc1	-4.1%	x	-4.0%	x	u
CCCNC(=O)c1c(C)cc(=O)oc1C	6.57µM*	-3.6%	-5.4%	-13.9%	33.1%
CCn1ncc(CN2CCN(Cc3cccc(OC)c3)C(CCO)C2)c1C (centres undefined)	7.38µM*	-10.8%	3.5%	-12.6%	0.1%
CCn1ncc(C2=NOC(C(=O)Nc3cc(OC)c(Cl)cc3OC)C2)c1C (centres undefined)	u	i	-1.4%	-1.5%	9.7%
C=CCNC(=O)c1ccc(CN(c2ccc(OCC)cc2)S(=O)(=O)c2ccc(C)cc2)cc1	0.0%	x	22.0%	x	7.38µM*
COc1ccc(-c2csc(NC(=O)COc3ccc(N(C)S(=O)(=O)c4ccc(C)cc4)cc3)n2)cc1	u	-9.7%	-16.6%	u	u
CCN(CCC(=O)O)c1ccc(/C=C/c2ccnc3ccccc23)cc1	x	-2.4%	x	67.0%	x
CCCCOc1ccccc1C1NC(=O)NC(C)=C1C(=O)OCCOC (centres undefined)	x	-3.5%	6.9%	-16.6%	x
CCOCC(=O)Nc1ccc(S(=O)(=O)N2CCC(c3nc4ccccc4[nH]3)CC2)cc1	u	i	0.0%	-22.0%	10.4µM*
O=C(Nc1cccc(-c2cn3cccnc3n2)c1)c1ccc2c(c1)OCO2	1.31µM*	x	-6.1%	x	-16.4%
O=C(NCc1ccccc1Cl)C1CCN(S(=O)(=O)c2ccc(F)cc2)CC1	30.8%	i	-12.8%	-2.9%	20.2%
CC1=C(C(=O)OCC2CCCO2)C(c2ccc(C)o2)C2=C(CC(c3ccc(F)cc3)CC2=O)N1 (centres undefined)	7.5%	-29.9%	-2.5%	-18.3%	u
CCCCn1c2c(c(=N)c3ccccc31)CCC2	u	i	-24.4%	-27.0%	0.415µM*
